Experimental data from PubChem BioAssay AID1159580 (chemical genetic matrix, 2015).
Values joined by “and” are separate entries in the source; they are usually repeats but may differ in a detail not shown here. Equal entries are not always repeated. The campaign covered roughly 5,500 compounds. About 2,000 (36%) were called active. Roughly 18% stayed inconclusive and do not appear here. No stated cut-off is given here; in the data, active means normalized growth mostly below about 0.91 (no sharp cut-off); inconclusive means no clear call, values can overlap the other calls; inactive means mostly above about 0.92. The list shows a part of the results.

Test: chemical genetic growth profiling, strain panel (AID 1159580);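 further: tested at 20 µM; growth read once vehicle control cultures reached saturation at 30 °C; 1 = growth at the plate median or of vehicle wells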
Details: S. cerevisiae deletion strains, growth OD

Measured: normalized growth

COc1ccc2cc([C@H](C)CO)ccc2c1
inactive: locus YAL013W, strain DEP1, stronger effect = lower value 0.982 | locus YAL021C, strain ccr4, stronger effect = lower value 1.04 | locus YAL026C, strain drs2, stronger effect = lower value 1.01 | locus YAL030W, strain snc1, stronger effect = lower value 1 | locus YBL061C, strain skt5, stronger effect = lower value 1.01 | locus YBR009C, strain hhf1, stronger effect = lower value 1.01 | locus YBR021W, strain FUR4, stronger effect = lower value 1.02 | locus YBR023C, strain chs3, stronger effect = lower value 1.01 | locus YBR171W, strain sec66, stronger effect = lower value 1.01 | locus YBR229C, strain ROT2, stronger effect = lower value 0.947 | locus YBR231C, strain swc5, stronger effect = lower value 1.07 | locus YBR279W, strain paf1, stronger effect = lower value 1.01 | locus YCL011C, strain gbp2, stronger effect = lower value 1.01 | locus YCL016C, strain dcc1, stronger effect = lower value 1.01 | locus YCL029C, strain bik1, stronger effect = lower value 0.976 | locus YCL061C, strain MRC1, stronger effect = lower value 1.02 | locus YCL069W, strain vba3, stronger effect = lower value 1.01 | locus YCR088W, strain abp1, stronger effect = lower value 0.936 | locus YDL005C, strain med2, stronger effect = lower value 1.02 | locus YDL035C, strain GPR1, stronger effect = lower value 0.955 | locus YDL040C, strain nat1, stronger effect = lower value 1.01 | locus YDL074C, strain BRE1, stronger effect = lower value 0.996 | locus YDL101C, strain DUN1, stronger effect = lower value 0.989 | locus YDL134C, strain PPH21, stronger effect = lower value 0.98 | locus YDL185W, strain tfp1, stronger effect = lower value 0.962 | locus YDL192W, strain arf1, stronger effect = lower value 0.966 | locus YDR001C, strain nth1, stronger effect = lower value 1.01 | locus YDR069C, strain doa4, stronger effect = lower value 1.02 | locus YDR101C, strain arx1, stronger effect = lower value 0.976 | locus YDR137W, strain rgp1, stronger effect = lower value 1.03 | locus YDR150W, strain NUM1, stronger effect = lower value 0.974 | locus YDR159W, strain sac3, stronger effect = lower value 1 | locus YDR162C, strain NBP2, stronger effect = lower value 0.961 | locus YDR195W, strain ref2 1.04 | locus YDR297W, strain sur2, stronger effect = lower value 1.01 | locus YDR318W, strain mcm21, stronger effect = lower value 0.98 | locus YDR334W, strain swr1, stronger effect = lower value 1.03 | locus YDR335W, strain msn5, stronger effect = lower value 1.02 | locus YDR388W, stronger effect = lower value 0.983 | locus YDR392W, strain spt3, stronger effect = lower value 1.03 | locus YDR502C, strain sam2, stronger effect = lower value 0.95 | locus YEL003W, strain gim4, stronger effect = lower value 1.01 | locus YEL037C, strain rad23, stronger effect = lower value 1.01 | locus YEL061C, strain CIN8 (second series), stronger effect = lower value 1.01 | locus YEL061C, strain CIN8, stronger effect = lower value 0.987 | locus YER015W, strain faa2, stronger effect = lower value 1.01 | locus YER016W, strain bim1, stronger effect = lower value 1.01 | locus YER110C, stronger effect = lower value 0.954 | locus YER111C, strain swi4, stronger effect = lower value 1.02 | locus YER155C, strain BEM2 (second series), stronger effect = lower value 1.01 | locus YER155C, strain BEM2, stronger effect = lower value 1.01 | locus YER167W, strain BCK2, stronger effect = lower value 0.975 | locus YFR010W, strain ubp6, stronger effect = lower value 1.02 | locus YGL078C, strain dbp3, stronger effect = lower value 0.982 | locus YGL086W, strain mad1, stronger effect = lower value 0.984 | locus YGL167C, strain pmr1, stronger effect = lower value 1.01 | locus YGL173C, strain kem1, stronger effect = lower value 1 | locus YGL227W, strain vid30, stronger effect = lower value 1 | locus YGL240W, strain doc1, stronger effect = lower value 1.01 | locus YGL248W, strain PDE1, stronger effect = lower value 0.98 | locus YGL253W, strain hxk2, stronger effect = lower value 1.03 | locus YGR078C, strain PAC10, stronger effect = lower value 0.987 | locus YGR135W, strain pre9, stronger effect = lower value 0.949 | locus YGR229C, strain SMI1, stronger effect = lower value 0.979 | locus YGR252W, strain gcn5, stronger effect = lower value 0.894 | locus YHR013C, strain ard1, stronger effect = lower value 1.07 | locus YHR027C, strain rpn1, stronger effect = lower value 1.01 | locus YHR030C, strain SLT2, stronger effect = lower value 0.985 and 0.928 | locus YHR079C, strain IRE1 (second series), stronger effect = lower value 0.979 | locus YHR079C, strain IRE1, stronger effect = lower value 0.95 | locus YHR094C, strain hxt1, stronger effect = lower value 0.981 | locus YHR129C, strain ARP1, stronger effect = lower value 0.995 | locus YHR142W, strain chs7, stronger effect = lower value 1.02 | locus YHR200W, strain rpn10, stronger effect = lower value 0.973 | locus YIL066C, strain RNR3, stronger effect = lower value 0.969 | locus YIL073C, strain SPO22, stronger effect = lower value 0.954 | locus YIL125W, strain kgd1, stronger effect = lower value 0.974 | locus YIR030C, strain dcg1, stronger effect = lower value 0.975 | locus YJL092W, strain hpr5, stronger effect = lower value 1.01 | locus YJL095W, strain BCK1 (second series), stronger effect = lower value 1 | locus YJL095W, strain BCK1, stronger effect = lower value 0.996 and 0.935 | locus YJL115W, strain asf1, stronger effect = lower value 1.02 | locus YJL129C, strain trk1, stronger effect = lower value 1.02 | locus YJL134W, strain LCB3, stronger effect = lower value 0.984 | locus YJL154C, strain vps35, stronger effect = lower value 1.01 | locus YJL164C, strain tpk1, stronger effect = lower value 1.01 | locus YJL166W, strain qcr8, stronger effect = lower value 1.01 | locus YJL168C, strain set2, stronger effect = lower value 0.982 | locus YJL187C, strain SWE1 (second series), stronger effect = lower value 0.982 | locus YJL187C, strain SWE1, stronger effect = lower value 1.01 | locus YJR043C, strain POL32, stronger effect = lower value 0.994
